Only some compounds are listed: those with a hit (about 3.7% of all), similar ones and a draw of the others.
Anthrax LF inh2: anthrax lethal factor protease inhibition; P15917; multiplex microsphere protease cleavage assay, LF; inhibition, % at 10 µM; 0.12% of 360,000 active; AID 588501
Target sequence (P15917 whole entry, looked up): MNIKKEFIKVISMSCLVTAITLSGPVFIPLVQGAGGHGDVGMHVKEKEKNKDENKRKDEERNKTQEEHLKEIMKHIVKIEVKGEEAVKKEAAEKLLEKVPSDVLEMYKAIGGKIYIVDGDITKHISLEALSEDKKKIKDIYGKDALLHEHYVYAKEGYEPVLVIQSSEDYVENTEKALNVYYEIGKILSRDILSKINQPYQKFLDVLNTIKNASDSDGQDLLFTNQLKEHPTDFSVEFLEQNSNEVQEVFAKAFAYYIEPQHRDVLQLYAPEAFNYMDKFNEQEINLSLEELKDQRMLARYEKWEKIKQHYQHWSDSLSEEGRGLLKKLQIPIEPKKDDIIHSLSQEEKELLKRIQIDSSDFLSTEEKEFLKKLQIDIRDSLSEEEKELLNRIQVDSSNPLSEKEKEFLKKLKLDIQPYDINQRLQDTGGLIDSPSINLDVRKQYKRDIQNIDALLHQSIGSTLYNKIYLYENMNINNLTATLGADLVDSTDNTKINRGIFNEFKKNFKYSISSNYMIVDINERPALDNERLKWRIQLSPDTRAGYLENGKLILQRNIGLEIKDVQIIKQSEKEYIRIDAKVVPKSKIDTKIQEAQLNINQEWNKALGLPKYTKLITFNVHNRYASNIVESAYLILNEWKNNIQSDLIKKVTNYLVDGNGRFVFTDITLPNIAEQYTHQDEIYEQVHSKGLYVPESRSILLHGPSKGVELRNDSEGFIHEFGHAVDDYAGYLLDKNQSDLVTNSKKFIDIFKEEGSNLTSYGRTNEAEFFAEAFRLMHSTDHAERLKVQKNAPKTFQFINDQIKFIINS
BoNT-A LC inh2: inhibitors of Botulinum neurotoxin A light chain protease. multiplex microsphere protease substrate cleavage, flow cytometry. inhibition, % at 10 µM. 0.17% of 360,000 active. AID 588499
BJeLR viability: BJeLR cell viability loss. inhibition, % (test concentration not listed). 0.17% of 300,000 active. BJeLR (HRASV12) viability, CellTiter-Glo ATP luminescence, 48 h; in the data active = inhibition above about 50%; inconclusive = no clear call, values can overlap the other calls
BH1578 lux ind: induces V. cholerae light production without autoinducers | V. cholerae BH1578 lux reporter, luminescence, 6 h | activation, % at 18.7 µM | 0.16% of 350,000 active | AID 588436; in the data active = activation mostly above about 9.7%, no sharp cut-off; inconclusive = no clear call, values can overlap the other calls; inactive = mostly below about 3.7%
BoNT-F LC inh: BoNT F light chain protease inhibition | Multiplex microsphere protease cleavage assay, flow cytometry | inhibition, % at 10 µM | 0.22% of 360,000 active | AID 588497; in the data active = inhibition above about 35%, passing the limit was not always enough; inconclusive = no clear call, values can overlap the other calls
Bead autofluor: flagged as autofluorescent in microsphere protease counterscreen; fluorescence intensity (no concentration beside the values); 3.1% of 360,000 active; compound autofluorescence counterscreen, microsphere flow cytometry; active compounds read high; in the data active = fluorescence intensity above about 16000; inconclusive = no clear call, values can overlap the other calls
Each line names hits and unclear results; the compound was inactive in the other large screens; ! = a repeat was not active. Rule as the data show it, unless noted: active = inhibition above about 30%; inconclusive = no clear call, values can overlap the other calls; inactive = below that.

CC(C)c1ccccc1NC(=O)c1cnccn1	BoNT-A LC inh2 inconclusive, Bead autofluor 25411
CCOCc1nnc(NC(=O)c2cc(Cl)ccc2OC)s1	none
COc1cccc(C(=O)c2ccccc2C(=O)O)c1	none (no result: BJeLR viability, BH1578 lux ind)
COC(=O)C1C(=O)C2=C(CC1C)NC(C)=C(C(=O)OC(C)C)C2c1ccc(OC)c(O)c1 (stereo not drawn)	Bead autofluor 22658
O=S(=O)(c1ccc(Br)s1)N1CCN(c2ncccn2)CC1	Bead autofluor 22792
CCCOc1cc(N(CC)CC)ccc1/C=C(/C#N)c1nc2ccc(C)cc2[nH]1	BoNT-F LC inh 44.7, Bead autofluor 23823
COc1cccc(-c2cc(C(=O)Nc3c(C)nn(Cc4ccccc4)c3C)no2)c1	none (no result: BJeLR viability)
COc1ccc2nc(C)cc(SCC(=O)Nc3c(C)cc(C)cc3C)c2c1	Bead autofluor 18106
CC(C)(C(=O)c1ccccc1)/[N+]([O-])=C/c1ccccc1	Bead autofluor 23931
COc1ccc(-n2nnnc2SCC(=O)Nc2nnn(C)n2)cc1	Bead autofluor 22244
O=C(NC[C@@H]1CCCO1)c1cccc2c1C(=O)c1ccc(N3CCOCC3)cc1S2(=O)=O	none (no result: BJeLR viability)
CC1CCN(S(=O)(=O)c2ccc3c(c2)C(Cl)(Cl)C(=O)N3)CC1	none (no result: BJeLR viability)
CC(=O)c1ccc(NC(=O)CSCCO)cc1	Bead autofluor 19947
COC(=O)Nc1nnc(-c2ccncc2)s1	Bead autofluor 22886
CCOCC(O)CS(=O)(=O)c1ccccn1 (stereo not drawn)	BoNT-A LC inh2 inconclusive, Bead autofluor 23197
CC(=O)Nc1nc(C)c(Oc2ccc(Cl)cc2Cl)c(=O)[nH]1	BH1578 lux ind 17
CC1=C(C)/C(=N\OS(=O)(=O)c2ccccc2)C=CC1=O	BJeLR viability 84
O=C(Cc1ccccc1)Nc1ccc(C(=O)O)cc1	BoNT-A LC inh2 inconclusive, Bead autofluor 23610
CCCN1C(=O)/C(=C/c2c(NCCCOC(C)C)nc3c(C)cccn3c2=O)SC1=S	BoNT-F LC inh 35
COc1ccc(N(CC(=O)NCC2CCCO2)S(=O)(=O)c2c(C)noc2C)cc1 (stereo not drawn)	BoNT-A LC inh2 inconclusive, Bead autofluor 23408
Cc1noc(C)c1C(=O)N1CCC1(C)C(=O)NS(=O)(=O)c1cccc(OC(F)F)c1 (stereo not drawn)	none (no result: BJeLR viability)
CCCCCCCCCCn1c2c(c(=N)c3c1CCC3)CCC2	BJeLR viability 56
Nc1cc(N)nc(SCC(=O)NCC2CCCO2)n1 (stereo not drawn)	BoNT-A LC inh2 inconclusive, Bead autofluor 20538
CCOC(=O)N1CCN(Cc2nc3c(c(=O)[nH]c(=O)n3C)n2Cc2cc(C)ccc2C)CC1	BoNT-A LC inh2 inconclusive, Bead autofluor 20382
CC1=C(C(=O)N2CCOCC2)CC(CC(=O)NCCCN(C)C)C(=O)N1CCCN1CCCC1=O (stereo not drawn)	none (no result: BJeLR viability, BH1578 lux ind)
Cc1cccc(-n2c(=O)c(C#N)cc3c(=O)n4ccccc4nc32)c1	BoNT-A LC inh2 inconclusive, Bead autofluor 20190
Cc1cnc(C=O)c2cccc([N+](=O)[O-])c12	none (no result: BJeLR viability)
Cc1cc(-n2c(=O)c(C#N)cc3c(=O)n4cccc(C)c4nc32)no1	Bead autofluor 21724
CC(C)c1ccc(CC(=O)N2CCC2(C)C(=O)NS(=O)(=O)c2cccc(OC(F)F)c2)cc1 (stereo not drawn)	none (no result: BJeLR viability)
Cc1cc2c(cc1C)NC(CC(=O)NCc1ccccc1)C(=O)N2 (stereo not drawn)	Bead autofluor 23973
COC(=O)c1cccc(COC(=O)CNC(=O)c2ccco2)c1	Bead autofluor 20436
Cc1cc2occ(CC(=O)Nc3nccs3)c2cc1C(C)C	BoNT-A LC inh2 inconclusive, Bead autofluor 22242
C=CCNc1nc(-c2sc(NC(=O)C(C)(C)C)nc2C)c(-n2cc(-c3ccccc3)nn2)s1	none (no result: BJeLR viability, BH1578 lux ind)
COn1c(-c2ccccc2)c(C=O)c2ccccc21	BoNT-F LC inh inconclusive, Bead autofluor 37117
c1ccc(COc2ncnc3c2ncn3CCCNCC(c2ccccc2)c2ccccc2)cc1	none (no result: BJeLR viability)
CCN1C(=O)c2ccccc2S(=O)(=O)c2ccc(C(=O)NCC(OC)OC)cc21	none
CCc1sc(C(=O)NCc2cc(C)n(C)n2)cc1Br	none
COc1cc2nc(SCc3ccc(F)cc3)n(Cc3cccs3)c(=N)c2cc1OC	BoNT-A LC inh2 inconclusive, Bead autofluor 20501
Cc1ccc(C)c(NCCCCCCCC(=O)O)c1	none (no result: BJeLR viability, BH1578 lux ind)
CCOC(=O)c1c(C)[nH]c(C)c1C(=O)CSc1nc2ccccc2[nH]1	none
CC(=O)c1c(O)cc(C)n(Nc2nc(C)cc(C)n2)c1=O	BoNT-A LC inh2 inconclusive, Bead autofluor 21656
Cc1ccc(-n2c(=O)c(C#N)cc3c(=O)n4ccccc4nc32)cc1	none
COc1ccc(-c2nc3c(C)cc(Br)cn3c2Cc2cccc(F)c2)cc1OC	none (no result: BJeLR viability, BH1578 lux ind)
CN(Cc1ccccc1)C(c1ccnc2ccccc12)c1nnnn1-c1ccc2c(c1)OCCO2 (stereo not drawn)	none (no result: BJeLR viability, BH1578 lux ind)
CCOC(=O)c1ccc(NC(=O)C2CCCN(S(=O)(=O)c3ccc(F)cc3)C2)cc1 (stereo not drawn)	Bead autofluor 24696
O=C(O)C1CCN(Cc2cnn(-c3ccccc3)c2-n2cccc2)CC1	none
Cc1ccc(C(NC(=O)C2CCN(Cc3ccc(Oc4ccccc4)cc3)CC2)c2ccccn2)cc1 (stereo not drawn)	none (no result: BJeLR viability)
O=c1c2cc(N3CCOCC3)ccc2[nH]c(=S)n1CCCN1CCCCCC1	BoNT-A LC inh2 inconclusive, Bead autofluor 21083
Cc1cc(OCCSc2nnc(-c3cccs3)n2C)ccc1Cl	none
O=C(CN1CCc2ccccc2C1)Nc1ccccc1N1CCCCCC1	Bead autofluor 23403
O=C1CC(=O)N(c2cccc(Br)c2)C(=O)N1	none
CCOC(=O)C1CCCN(C(=O)c2ccc(SC(F)(F)F)cc2)CC1 (stereo not drawn)	none (no result: BJeLR viability)
Brc1ccc(Oc2ncc(CN3CCOCC3)s2)cc1	BoNT-A LC inh2 inconclusive, Bead autofluor 18177
CCC(C(=O)N1CCN(Cc2ccc3c(c2)OCO3)CC1)n1nnc2ccccc2c1=O (stereo not drawn)	none (no result: BJeLR viability)
CC(C)(C)NC(=O)CSc1nnc(-c2ccco2)n1Cc1ccco1	Bead autofluor 16522
O=c1n(S(=O)(=O)c2cccc3cccnc23)c2ccccc2n1S(=O)(=O)c1cccc2cccnc12	Bead autofluor 20693
COCCCn1c(=N)c(C(=O)NCc2ccc3c(c2)OCO3)cc2c(=O)n3cccc(C)c3nc21	none (no result: BJeLR viability)
O=C(O)c1cccc(NS(=O)(=O)c2ccc3c(c2)OCCCO3)c1	none
O=C(NCc1cccnc1)c1cc(C2CCCCN2S(=O)(=O)c2cccc3cccnc23)on1 (stereo not drawn)	none (no result: BJeLR viability)
COCCCN(Cc1cc(OC)c(OC)c(OC)c1)C(=S)Nc1cccc(SC)c1	none (no result: BJeLR viability)
O=C(NCCCn1ccnc1)c1cc(-c2ccc3c(c2)OCO3)on1	Bead autofluor 20683
O=C(NC1CCCC1)C1CCCN(S(=O)(=O)c2ccc(-n3cnnn3)cc2)C1 (stereo not drawn)	none
Cn1nc(C(C)(C)C)cc1NC(=O)C1(C)CCN1C(=O)Cc1ccc(-c2ccccc2)cc1 (stereo not drawn)	none (no result: BJeLR viability)
CCC1C(=O)N(c2nc(C)cc(C)n2)N=C1C (stereo not drawn)	Bead autofluor 19066
[O-][N+]1=c2ccc(Nc3ccccc3)cc2=NC12CCCCC2	Bead autofluor 16589
